Hits are enriched below; roughly 1.3% of the tested compounds scored in any of these assays.
PKA-R2B act: activators of PKA-R2B holoenzyme, primary screen, biochemical, fluorescence polarization, Cy5-IP20, human; cAMP-dependent protein kinase catalytic subunit beta (Homo sapiens) + cAMP-dependent …; PKA-R2B holoenzyme dissociation; R2B truncated from residue 108, S112A mutant; 0% DMSO only, 100% 113 µM cGMP; activation, % at 11.4 µM; hit rate 0.079% among 340,000;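 active = activation above a cutoff set at the mean over all compounds plus 3 SD, cut at about 18% in these data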;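 note: higher means more holoenzyme dissociation and a rise in polarization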
Neddyl block: inhibitors of cullin neddylation, primary screen, biochemical, TR-FRET, uHTS, NAE and Ubc12. NEDD8-conjugating enzyme Ubc12 (Homo sapiens) + NEDD8-activating enzyme E1 regulatory …. inhibition, % at 25 µM. hit rate 0.58% among 360,000. AID 651699, 2012; in the data active = inhibition above about 36%
Rpn11 inh: Rpn11 (PSMD14) deubiquitinase inhibitors, primary screen, biochemical, fluorescence polarization, uHTS; calls only at 20 µM; human 26S proteasome, Ub4-pepOG fluorescence polarization; 20S core pre-blocked with epoxomicin; 26S proteasome non-ATPase regulatory subunit 14 (Homo sapiens), O00487; hit rate 0.59% among 360,000;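 active = inhibition at 20 µM, scaled to each plate's controls, above about 33%, limit read from the data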
Target sequence (O00487 whole entry, looked up): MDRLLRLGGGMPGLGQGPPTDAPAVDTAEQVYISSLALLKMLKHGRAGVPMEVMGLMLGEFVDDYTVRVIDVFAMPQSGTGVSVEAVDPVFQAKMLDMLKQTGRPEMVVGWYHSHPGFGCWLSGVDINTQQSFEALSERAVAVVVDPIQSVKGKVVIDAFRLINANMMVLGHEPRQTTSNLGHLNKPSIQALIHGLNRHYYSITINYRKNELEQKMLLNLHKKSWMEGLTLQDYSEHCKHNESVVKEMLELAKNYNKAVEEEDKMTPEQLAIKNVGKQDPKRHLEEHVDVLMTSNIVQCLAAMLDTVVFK
PKA-R1A act: activators of PKA-R1A holoenzyme, primary screen, biochemical, fluorescence polarization, Cy5-IP20, bovine R1A, mouse PKAc | PKA-R1A dissociation; scaled: DMSO 0%, 113 µM cGMP 100% | cAMP-dependent protein kinase type I-alpha regulatory subunit (Bos taurus) + … | hit rate 0.083% among 340,000 | AID 504707, 2011 | activation, % at 11.4 µM;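 active = percent activation above the mean of all tested compounds plus 3 SD, cut at about 19% in these data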;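 note: higher means more PKAc released from R1A so a rise in polarization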
Neddyl inh conf: blockade of NEDD8 conjugation to cullin – biochemical, TR-FRET, single concentration, confirmation; hit rate 13% among 1,800; shares compounds with Neddyl block; calls only at 25 µM; TR-FRET cullin neddylation biochemical assay; AID 652217, 2013; in the data active = inhibition above about 40%;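 note: neddylation substrate is the cullin 1 ring ligase complex with SKP2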
Starred values were filed as active, the others as inactive; i = inactive; / = not tested or not shown; + = active, no number.

SMILES	PKA-R2B act	Neddyl block	Rpn11 inh	PKA-R1A act	Neddyl inh conf
O=S1(=O)Nc2c(ccc3cccnc23)-c2ccccc21	7	52*	i	7	/
CCOc1cc(NC(=O)c2ccco2)c(OCC)cc1NC(=O)CCc1ccccc1OC	0	41*	i	8	i
O=c1c2ccccc2nc2ccc(NCc3ccco3)nn12	-7	41*	i	0	i
Cn1ccs/c1=N\C(=O)Nc1cccc(C(F)(F)F)c1	1	-1	i	11	/
OCC1OC(n2cnc3c(NCc4ccccc4O)ncnc32)C(O)C1O (stereo not drawn)	-11	61*	i	5	/
Cc1cccc(N(C(=O)c2snc(C(N)=O)c2N)C(C(=O)NCC2CCCO2)c2ccc3ncccc3c2)c1 (stereo not drawn)	4	48*	i	5	/
CCCOc1ccc(-c2cc(C(F)(F)F)c(C#N)c(SCC(=O)O)n2)cc1	-2	40*	i	-8	i
COc1ccccc1CN(C)C(=O)COC(=O)c1cc(C)oc1C	-3	8	i	-12	/
Cc1ccc(C(C(=O)NC2CCCCC2)N(CCCN2CCOCC2)C(=O)c2snc(C(N)=O)c2N)cc1 (stereo not drawn)	3	28	i	0	/
COc1ccc(/C=N/Nc2ncnc3c2[nH]c2ccccc23)c(OC)c1OC	-3	28	i	-6	/
CC(C)c1ccccc1NC(=O)C1CC(=O)N(C2CCCC2)C1 (stereo not drawn)	-7	5	i	-9	/
CCCCCCCCn1ccc(=N)cc1	-7	-12	i	13	/
Nc1c(/C=C2/C=CC(=O)C(O)=C2)c(=O)nc2sc(CC(=O)N3CCCC3)nn12	-4	-47	i	-12	/
COc1ccc(/C=N/NC(=O)c2ccc(N)cc2)cc1Cn1cc([N+](=O)[O-])cn1	-6	-14	i	-15	/
Cc1cc(=O)oc2cc(OC(C)C(=O)N3CCOCC3)c(Cl)cc12 (stereo not drawn)	-7	44*	i	10	i
COC(=O)c1ccc(CNC(=O)COC(=O)/C=C/c2cccc(OC)c2)cc1	-4	46*	i	3	i
O=c1oc2ccccc2cc1-c1nc(-c2cccs2)cs1	-8	34	i	-6	/
O=CN1CCN(C(=O)Cc2ccc(Cl)cc2)CC1	2	2	i	1	/
O=C(O)c1ccc(N2C(=O)/C(=C/c3ccc(-c4ccc([N+](=O)[O-])cc4)o3)C=C2c2ccccc2)cc1	16	-35	+	3	/
Cc1ccc2cc3cc(C(=O)NCCN4CCOCC4)oc3nc2c1	11	65*	i	8	+
O=C(Nc1ccc(C(F)(F)F)cc1)c1ccc(NC(=O)C2CCCO2)cc1 (stereo not drawn)	4	-15	+	-5	/
Cc1ccc(C2=N/C(=C/N3CCOCC3)C(=O)O2)cc1	-7	-22	i	-13	/
COc1cc(C(=O)NC2CCN(C)CC2)ccc1Nc1ncc2c(n1)N(CCc1ccccc1)CCC(=O)N2C	5	39*	i	-13	i
Cc1cc(=O)[nH]c(N/N=C/C(C)c2ccccc2)n1 (stereo not drawn)	-5	4	i	-5	/
COc1ccc(NC(=O)Cn2nnc(C(=O)NCc3ccc(C)cc3)c2N)cc1OC	-2	8	i	-5	/
SMILES	PKA-R2B act	Neddyl block	Rpn11 inh	PKA-R1A act	Neddyl inh conf
CCN=C1S/C(=C\c2ccc(Sc3ccc(Cl)cc3)o2)C(=O)N1CC	7	39*	i	-3	/
Cc1nnc(SCC(=O)NC(C)(C)C)n1NCc1c(F)cccc1Cl	4	5	i	4	/
CC(Oc1ccccc1)C(=O)N1CCN(c2ccc(N3CCCCC3)nn2)CC1 (stereo not drawn)	2	46*	i	-5	/
COc1ccc(Nc2nc3cc(C)ccc3cc2C#N)c(OC)c1	-4	-10	i	-3	/
O=C(N/N=C/c1sc(N2CCCCC2)nc1-c1cccs1)C1CC1	4	14	i	-1	/
CC1(C)Cc2c(sc3nc(-c4cccs4)n(N)c(=O)c23)CO1	-11	44*	i	-2	i
CCc1ccccc1NC(=O)NNC(=O)c1ccc2ccccc2c1O	-3	38*	i	-10	i
O=C(Oc1ccc(/C=N/NC(=O)c2ccccc2O)cc1)c1ccccc1	-13	39*	i	-10	i
CCOc1cc(/C=N/NC(=O)c2ccc(-c3csc(Nc4ccc(C)cc4)n3)cc2)ccc1OCC(=O)O	/	/	i	/	/
COc1ccccc1-n1c(C)cc(/C=C2/C(=N)N3C(=NC2=O)SN=C3S(C)(=O)=O)c1C	-14	59*	i	-9	/
COc1ccc(C(=O)Nc2ccc(NC(=O)c3cccs3)c(OC)c2)cc1Cl	-7	/	i	-7	/
Cc1ccc(NC(=O)c2ccc(OC(=S)N3CCOCC3)cc2)cc1	11	40*	i	-15	i
O=C(NCc1ccccc1)N(Cc1cc2cc3c(cc2[nH]c1=O)OCCO3)CC1CCCO1 (stereo not drawn)	8	37*	i	4	i
Cc1ccc(C(C(=O)NCC2CCCO2)N(C(=O)c2snc(C(N)=O)c2N)c2ccc(F)cc2)o1 (stereo not drawn)	0	53*	i	-10	+
CC1=C(C(=O)Nc2cccc(C(=O)N3CCC(C(N)=O)CC3)c2)SCCO1	3	5	i	-3	/
COc1ccc(CCN(C)C(=O)CN2C(=O)NC3(CCCCC3C)C2=O)cc1OC (stereo not drawn)	-3	59*	i	-8	i
COc1cc2[nH]c3c(c2cc1OC)CCN1CCCC[C@@H]31	-4	49*	i	-7	i
O=C(N/N=C/c1c(O)n(-c2ccccc2Cl)c(=O)c2ccccc12)c1cccnc1	-4	29	/	-7	/
CCc1cc2c(=O)[nH]c(-c3ccncc3)nc2s1	-5	40*	i	0	/
C=CCn1c(=N)c(C(=O)NCCCOC)cc2c(=O)n3cccc(C)c3nc21	-4	32	i	-12	/
CCOC(=O)C1(CC2CCCCO2)CCN(S(=O)(=O)c2c(C)nn(C)c2C)CC1 (stereo not drawn)	2	5	i	3	/
CCSc1nnc(NC(=O)c2ccccc2C)s1	-5	16	i	13	/
N#C/C(=C(/O)c1ccccc1F)c1nc2cc(C(F)(F)F)ccc2s1	-2	14	+	-7	/
CCc1nnc(NC(=O)c2ccc(-c3ccccc3Cl)o2)s1	-1	45*	i	-1	/
Nc1c(C(=O)Nc2ccc3c(c2)OCCO3)nnn1Cc1ccc(F)cc1	-3	50*	i	-1	i

Compound activity as filed in PubChem BioAssay.
